Growth data for eight compounds are collected here from PubChem BioAssay (NCI).

What all share (experiment): NCI-60 one-dose screen, 48 h (100 = growth as untreated, 0 = no growth, -100 = all killed)
Conditions in all cases: 10 µM unless noted

Test [1] concerns NCI-H23 lung.
The subject of test [2] is NCI-H226 lung.
The subject of test [3] is NCI-H322M lung.
Test [4] deals with NCI-H460 lung.
The test system of test [5] is HOP-92 NSCLC.
The test system of test [6] is NCI-H522 lung.
Test [7] deals with A549/ATCC NSCLC.
Test [8] relates to 786-0 renal.
For test [9], the system named is DU-145 prostate.
Test [10] deals with K-562 leukemia.
Test [11] deals with MALME-3M melanoma.
Test [12] has as its system MDA-MB-231 breast.
Test [13] deals with RXF 393 renal.
In test [14] the test system is SF-268 CNS.
The test system of test [15] is SF-295 CNS.
The test system of test [16] is SF-539 CNS.
Test [17] has as its system UACC-257 melanoma.
The subject of test [18] is M14 melanoma.
In test [19] the test system is COLO 205 colon.
In test [20] the test system is HOP-62 NSCLC.

This is part of a sample that, as a whole, favours compounds with a hit. Of some 83,000 tested, about 20% had one in any assay.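 Results are percent growth after 48 hours of single-concentration exposure. 100 means growth as in untreated cells, lower positive values show inhibition; negative values down to -100 show cell death.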 A number with no mark means an inactive call. The source made the active and inactive calls. The calls were made as follows: active = growth percent below 10; inactive = the rest.

As to `CCn1cc(C(=O)NN=C2CCCCCC2)c(=O)c2ccc(C)nc21`, the growth in test [1] was 89.5%; in test [2] it was 82%; in test [3], 88.7%; in [4], 92.4%; in test [5] it was 80.7%; in [6] it was 75.3%. Moreover, the growth in test [7] is 82.6%; in test [8], 87.2%; in [9] it was 89.2%; in test [10], 72%; in test [11] it was 97.1%; in test [12] it was 87.1%. The growth in test [13] is 100%; in [14] it was 84%; in test [15], 77.7%; in [16], 100%; in test [17] it was 87.8%; in test [18] it was 103%.

With `Cc1ccc2[nH]c(-c3ccc(S(C)(=O)=O)cc3)c(/C=N/N=C(N)N)c2c1`, the growth in test [1] is 76.4%; in test [2], 76.6%; in [3], 79%; in test [4], 37.9%; in test [5] it was 59.9%; in [6], -7.31% (active). In addition, the growth in test [7] was 46.2%; in test [8] it was 44.9%; in test [19], 49%; in test [9], 48%; in test [10] it was 26.3%; in test [11], 52.4%. In addition, the growth in [12] is 67.6%; in test [13], 66.8%; in test [14], 62.1%; in [15], 43.2%; in [16] it was 59.5%; in [17], 43.1%. The growth in [18] is 32.5%.

Turning to `CCc1ccc(CCC(=O)Nc2ncc(Cc3ccc(Cl)cc3)s2)o1`, the growth in test [1] is 54.9%; in [2], 61.8%; in test [3], 52%; in [4], 6.53% (active); in test [5], 69.8%; in test [6], -3.33% (active). The growth is 29.6% in [7]; 41.2% in [8]; 12.3% in [19]; 14.4% in test [9]; 10.9% in test [10]; 46.4% in test [11]. Besides, the growth in test [12] was 60.7%; in test [13], -12.8% (active); in [14] it was 58.4%; in test [15], 17%; in [16], 2.47% (active); in [17], 56.6%. Also, the growth in test [18] is 8.78% (active).

`Nc1c(C(=O)Nc2ccccn2)sc2nc3c(cc12)C(O)CCC3` (centres undefined): the growth is 45.1% in test [1]; 57.7% in test [2]; 36.5% in [3]; 26.3% in [20]; 13.7% in test [4]; 50.9% in [5]. Besides, the growth in test [6] is 11.8%; in [8], 32.9%; in [19], 23.6%; in [9], 25%; in test [10] it was 20.6%; in [11] it was 60.8%. Besides, the growth was 67.1% in test [12]; 4.65% (active) in [13]; 44% in [14]; 4.92% (active) in test [15]; 8.44% (active) in [16]; 53.2% in [17]. The growth in test [18] is 21.1%.

For the compound `COc1ccc(C2=NN(C(C)=O)C(c3ccc(Oc4ccnc5cc(Cl)ccc45)c(OC)c3)C2)cc1` (centres undefined), the growth in test [1] was 65.9%; in test [2], -0.374% (active); in [3], 26.7%; in test [4], 30.7%; in test [5], -1.54% (active); in test [6] it was 46.8%. Further, the growth in [7] was 44.6%; in test [8] it was 23.9%; in test [19], 47.7%; in [9] it was 59.8%; in test [10], 68.6%; in [11], 52.8%. Also, the growth in test [12] is 41.9%; in test [13] it was 23%; in [14], 76%; in test [15] it was 49.5%; in test [16], 2.73% (active); in [17], 70.5%. Also, in [18], the growth was 71.8%.

Consider `CCNc1nc(-c2ccc(F)cc2)c(C#N)c(=O)n1C`, for which the growth is 73.8% in [1]; 55% in test [2]; 57.2% in [3]; 51.8% in [20]; 74.7% in test [4]; -1.14% (active) in test [5]. The growth in test [6] was 52.1%; in test [8], 64.3%; in [9] it was 63.4%; in test [10], 100%; in test [11], 93%; in test [12], 33.6%. Also, the growth in test [13] was 44%; in test [14], 58.5%; in test [15] it was 59.7%; in [16] it was 59.7%; in test [17], 102%; in [18], 82.8%.

Regarding `COc1ccc(C(c2cc(OC)c(OC)c(OC)c2)N2CCN(Cc3ccccc3)CC2)cc1` (centres undefined), the growth is 88.5% in test [1]; 85.4% in test [2]; 65.1% in test [3]; 74.4% in [4]; 70.6% in test [5]; 52.4% in test [6]. Besides, the growth in test [7] was 78.4%; in [8], 82.6%; in test [19], 61.8%; in test [9], 102%; in [10] it was 26.4%; in test [11], 74.8%. Also, the growth in test [12] is 71%; in [13] it was 72.3%; in [14], 86.4%; in test [15] it was 68.7%; in [16] it was 81.2%; in [17], 84.2%. Also, the growth in [18] was 52.8%.

As for `CC1(C)CC2=C3C=C[C@@H]4[C@@]5(C)CC[C@H](O)C(C)(C)[C@@H]5CC[C@@]4(C)[C@]3(C)CC[C@@]2(C(=O)O)CC1=O`, the growth in test [1] was 41.2%; in [2] it was 32.3%; in test [3], 55.1%; in test [4], 63.2%; in [5], -5.32% (active); in test [6], 51.2%. Also, the growth in test [7] was 39.2%; in [8], 21.1%; in [19] it was 67%; in test [9] it was 84.1%; in test [10], 57.5%; in test [11] it was 15.9%. The growth in test [12] was 40.4%; in test [13], 21.8%; in [14] it was 35.4%; in test [15], 47.3%; in test [16], 60%; in test [17], 20.9%.
